High-throughput results (PubChem)
A selection: hits, their analogues and other compounds. The true share with any hit is near 5.6%.
ALR inh – inhibitors of human ALR sulfhydryl oxidase, primary screen, biochemical, H2O2 detection, HRP-luminol luminescence, single point; purified ALR, DTT oxidation; FAD-linked sulfhydryl oxidase ALR (Homo sapiens), P55789; inhibition, % (no concentration beside the values); 290,000 tested, 3.8% active;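 active means mean replicate inhibition above about 79%, with every replicate also reaching it, limit read from the data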
Target sequence (P55789 whole entry, looked up): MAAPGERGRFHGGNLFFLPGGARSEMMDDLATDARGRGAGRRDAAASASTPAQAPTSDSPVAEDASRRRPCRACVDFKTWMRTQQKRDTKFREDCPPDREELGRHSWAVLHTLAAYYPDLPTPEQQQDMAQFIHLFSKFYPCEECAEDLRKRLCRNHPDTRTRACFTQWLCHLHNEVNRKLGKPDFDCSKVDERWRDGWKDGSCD
PfG6PD inh – PfG6PD enzyme inhibitors, primary screen, biochemical, fluorescence intensity, uHTS; inhibition, % at 20 µM; PfGluPho enzyme, NADPH resazurin-diaphorase fluorescence; 350,000 tested, 0.78% active;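 active means inhibition reaching at least a set limit at 20 µM in the primary screen, cut at about 59% in these data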;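 further: 0% = DMSO wells with substrate and 100% = DMSO wells lacking glucose-6-phosphate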
PHOSPHO1 inh – PubChem AID 1565 | recombinant PHOSPHO1, absorbance phosphatase assay | inhibition, % at 13.3 µM | 290,000 tested, 1.1% active; in the data active means inhibition above about 60%
M18AAP inhibitor – PfM18AAP inhibitors, malaria aminopeptidase, primary screen, biochemical, QFRET, recombinant enzyme | M18 aspartyl aminopeptidase (Plasmodium falciparum 3D7) | H-Glu-NHMec fluorogenic cleavage | inhibition, % at 7.35 µM | 290,000 tested, 1.2% active | AID 1822, 2009;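 active means inhibition above the campaign mean inhibition over all tested compounds plus 3 SD, cut at about 28% in these data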;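 further: 0% = plate median of test compound wells and 100% = 2 mM ZnCl2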
Cardio protect – cardioprotection against H2O2-induced cell death, primary screen, uHTS, H9c2 cells, ATPLite luminescence. H9c2 cardiomyocytes, H2O2 injury protection, 2 h. protection from H2O2 cell death, % at 20 µM. 360,000 tested, 0.63% active. AID 588492, 2011;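 active means compounds giving at least 50% protection of heart cells from peroxide-induced death in the single-dose screen, raw or plate-pattern-corrected value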;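 further: 0% = DMSO wells with peroxide and 100% = DMSO wells without peroxide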
Active calls of the source: *; · = no result given.

SMILES | ALR inh | PfG6PD inh | PHOSPHO1 inh | M18AAP inhibitor | Cardio protect
CCOC(=O)c1c(-c2ccccc2)csc1NC(=O)CSc1ccccc1 | -4 | 21 | 11 | -1 | -8
CCOc1ccc(S(=O)(=O)NNS(=O)(=O)c2ccc(C)cc2C)cc1 | 99* | 34 | -108 | 15 | 6
O=[N+]([O-])c1ccc(O)c(/C=N/Nc2nn[nH]n2)c1 | 84* | -3 | 48 | 24 | -5
COc1ccc(N2CCN(C(CNC(C)=O)c3ccc4c(c3)OCO4)CC2)cc1 (stereo unspecified) | 88* | -8 | 10 | 6 | -6
CCOC(=O)c1c(NC(=O)CN2CCN(S(=O)(=O)c3cc(Cl)ccc3Cl)CC2)sc(C(=O)N(C)C)c1C | · | 9 | · | · | 17
CCOCCn1ccc2c(OCC(=O)Nc3cc(OC)ccc3OC)cccc2c1=O | -4 | 11 | · | · | 53*
COc1cc(/C=C2/C(=O)N(c3ccc(Br)cc3)N=C2C)cc([N+](=O)[O-])c1O | -9 | · | 42 | 6 | ·
COCC(=O)NCCSc1c(C)[nH]c2ccccc12 | 86* | -4 | -10 | 4 | 3
CN1OC[C@@H]2CN(Cc3ccc(Cl)cc3)[C@H](c3ccc(-n4ccnc4)cc3)C[C@@H]21 | · | · | · | · | 6
CN(C)c1ccc(/C=N/Nc2cccc(C(=O)O)c2)cc1 | 99* | 9 | 5 | -5 | -4
c1ccc(-c2cncnc2)cc1 | 2 | -7 | · | · | 3
CCOC(=O)c1c(N)sc2c(OC)c(Br)ccc12 | 99* | 16 | 16 | -29 | 3
NC(=O)c1cc(S(=O)(=O)NCCc2ccc(S(N)(=O)=O)cc2)cs1 | -1 | -11 | 15 | 2 | -2
Cc1cc2c(=O)n(C)c(SCC(=O)Nc3cccc(O)c3)nc2s1 | 99* | 7 | 40 | 5 | 2
N#C/C(=C\c1ccccc1OCC(=O)O)c1nc2ccccc2[nH]1 | 98* | 10 | 23 | 0 | 6
c1ccc(CNc2ccc3c(c2)ncn3C2CCCCC2)nc1 | 94* | 2 | -14 | 3 | 0
CC(OC(=O)c1cc(Br)ccc1O)C(=O)NC1(C#N)CCCCC1 (stereo unspecified) | · | -27 | · | · | -8
C=CCOc1ccc(/C=N/NC(=O)c2c(C)nc3ccc(Cl)cn23)cc1 | -8 | -11 | 25 | 1 | -11
COc1ccc(S(=O)(=O)Nc2nnc(C(C)(C)C)s2)cc1 | -3 | 55 | 98* | 12 | -5
COc1cccc(N2CCN(CC(=O)N3CCN(S(=O)(=O)c4ccc(Cl)cc4)CC3)CC2)c1 | · | 6 | · | · | -2
CC(OC(=O)/C=C/c1ccc2ccccc2n1)C(=O)N(C)c1ccccc1 (stereo unspecified) | 1 | 13 | · | · | -7
Cc1ccc(-c2ccc3c(c2)O[C@H](CN(C)C(=O)Nc2ccc(C(F)(F)F)cc2)[C@H](C)CN([C@H](C)CO)S3(=O)=O)cc1 | · | · | · | · | -3
COc1ccccc1/C=C/CN1CCC(Oc2cc(C(=O)NC3CC3)ccc2OC)CC1 | -4 | -3 | 65* | 6 | 6
Cc1cc(C)c(C(=O)NCC(=O)c2ccccc2)c(C)c1 | 6 | -7 | · | · | 0
O=C(O)c1nn(CC(=O)N2CCN(c3ccccc3)CC2)c(=O)c2ccccc12 | -3 | -4 | 27 | 1 | 66*
SMILES | ALR inh | PfG6PD inh | PHOSPHO1 inh | M18AAP inhibitor | Cardio protect
CCn1c(CC(=O)Nc2ccccc2F)nnc1SCC(=O)NC1CCCC1 | -16 | -4 | 32 | -1 | 4
Cc1ccc(C(=O)NC(=S)NNC(=O)c2ccccc2)cc1 | 98* | -29 | -28 | -8 | 15
CCc1ccc(-c2nc(CN3CCC(C(=O)NCCN(CC)c4ccccc4)CC3)c(C)o2)cc1 | 99* | 15 | 31 | 2 | -18
C=C1c2nc3ccccc3n2C=C(c2ccc(C)cc2)N1c1ccccc1 | · | 46 | · | · | -18
CCCCCn1nc(C(=O)OCC(=O)c2c(N)n(C)c(=O)n(C)c2=O)c2ccccc2c1=O | -8 | 2 | 12 | -4 | 66*
FC(F)(F)c1ccccc1C1C2=C(Nc3ncnn31)c1ccccc1CCC2 (stereo unspecified) | · | · | -45 | -6 | ·
CC(=O)Nc1ccc(NC2=C(Cl)C(=O)c3ccccc3C2=O)cc1 | · | -33 | 12 | -11 | ·
COc1ccc(C(C(=O)NC2CCCCC2)N(C(=O)c2ccco2)c2ccccc2C(C)=O)cc1OC (stereo unspecified) | -1 | -8 | 19 | -6 | 4
